Screening data deposited in PubChem by National Center for Advancing Translational Sciences (NCATS).
Rows were chosen to be rich in hits. Some 7.3% of all compounds tested hit in one or more screens of this group.
ELG1 genotoxic = induces genotoxicity in HEK293T cells with luciferase-tagged ELG1 | HEK293T ELG1-luciferase reporter, luminescence, 16 h | Potency, µM (highest dose often 46 µM), for inactives: at the top dose activity change, positive = activation, hits mostly activators | actives 1.3% (n = 330,000) | AID 504466; also: % of control where 0% means no effect; nearly all actives have a fitted effect of over 60% in size
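HEK293T cells expressing luciferase-tagged ELG1 were treated with compound or DMSO for 16 hr at 37°C. Luciferase activity was then read after 30 min with ONE-Glo at room temperature; rising signal flags genetic stress.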
KinaseGlo FLuc = blocks Kinase-Glo luciferase, a counter-screen artifact; Kinase-Glo luciferase, ATP luminescence, 8 min; Potency, µM (highest dose often 38.3 µM), for inactives: top-dose activity change, negative = inhibition, most hits filed as inhibitors; actives 0.28% (n = 200,000); AID 1379; also: % is scaled to controls: 0 for no effect and ±100 for the full control effect; nearly all actives have a fitted effect of over 60% in size
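Recombinant Kinase-Glo luciferase, 10 uM ATP (linear range), luciferin; imidazole pH 7.2 / KCl / MgCl2 / Tween / BSA buffer; 8 min RT; luminescence.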
NPC1 promoter act = activates the NPC1 promoter. Huh7 NPC1 promoter luciferase reporter, 24 h. Potency, µM (highest dose often 9.22 µM), for inactives: top-dose activation, actives largely listed as activators. actives 2.4% (n = 320,000). AID 485313; also: % of control where 0% means no effect; nearly all actives have a fitted effect of over 60% in size
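Luciferase expression driven by the NPC1 promoter was measured in stably transfected Huh7 cells after a 24 h compound incubation, using a luciferase reagent and a luminescence read.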
FLuc counter = counter-screen for miR-21 project: firefly luciferase inhibitors or activators; AID 588342; actives 6.9% (n = 360,000); Potency, µM (doses to about 57.5 µM), for inactives: top-dose activity change, negative = inhibition, usual class: inhibitors; purified FLuc, Km substrates, luminescence inhibition; P08659;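 also: plate controls were vehicle for no effect and reference inhibitor for full effect; nearly all actives have a fitted effect of over 55% in size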
Target sequence (P08659 whole entry, looked up): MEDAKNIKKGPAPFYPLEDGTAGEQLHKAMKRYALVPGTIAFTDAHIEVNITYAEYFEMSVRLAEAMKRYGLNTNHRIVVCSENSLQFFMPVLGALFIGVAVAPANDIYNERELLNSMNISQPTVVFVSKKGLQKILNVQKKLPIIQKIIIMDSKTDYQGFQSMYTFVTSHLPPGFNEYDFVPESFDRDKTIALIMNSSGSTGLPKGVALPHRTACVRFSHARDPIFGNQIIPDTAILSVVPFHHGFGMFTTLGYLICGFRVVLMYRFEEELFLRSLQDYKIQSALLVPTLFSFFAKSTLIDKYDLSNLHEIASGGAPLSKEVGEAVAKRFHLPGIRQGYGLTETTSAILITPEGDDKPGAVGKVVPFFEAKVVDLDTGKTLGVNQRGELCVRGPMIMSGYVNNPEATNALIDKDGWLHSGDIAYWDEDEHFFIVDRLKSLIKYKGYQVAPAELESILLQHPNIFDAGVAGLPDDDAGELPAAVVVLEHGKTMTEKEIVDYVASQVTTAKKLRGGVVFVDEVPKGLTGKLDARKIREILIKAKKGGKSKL
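Purified P. pyralis luciferase, 10 nM final, with Km-level 10 uM D-luciferin and 10 uM ATP in 50 mM Tris acetate pH 7.5, 10 mM Mg acetate, 0.01% Tween-20, 0.05% BSA; 6-point qHTS titration about 60 µM downward; luminescence read.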
Rab9 prom act = activators of Rab9 promoter. Potency, µM (doses to about 9.22 µM), without a hit: at the highest dose activation, negative = inhibition, actives largely listed as activators. Huh7 Rab9 promoter-luciferase reporter, luminescence, 24 h. actives 2.8% (n = 320,000); also: % of control where 0% means no effect; nearly all actives have a fitted effect of over 60% in size
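Measured in stably transfected Huh7 cells bearing a Rab9 promoter–luciferase construct: 24 h compound treatment at 37 °C, followed by luminescence detection.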
SMN2 splice up = SMN2 splice variant enhancement; AID 1458; HEK293 SMN2-luciferase splicing reporter, luminescence, 30-36 h; Potency, µM (doses to about 46.1 µM), for inactives: top-dose activity change, positive = activation, hits mostly activators; actives 2.8% (n = 210,000); also: % of control where 0% means no effect; nearly all actives have a fitted effect of over 55% in size
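HEK293 cells carry an SMN2 […]–luciferase reporter in which exon 7 inclusion puts luciferase in frame. Cells were plated 10-12 h before compound addition, then incubated 30-36 h at 37C. ONE-Glo luminescence was read; sodium butyrate at 4.5 mM final served as control.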
* marks the source's active call; other numbers are inactive results; ? = inconclusive; / = no result shown; [ ] = remark or other dose. Calls follow the shape of the dose curve; as a rule, active = well fitted curve in the direction sought with a large enough effect; inconclusive = small, poorly fitted or top-dose-only effect, or another doubt; inactive = no such curve, though single readings can be large; an effect the other way counts as inactive or inconclusive. Potency is read from the fitted curve at half-maximal effect.

SMILES | ELG1 genotoxic | KinaseGlo FLuc | NPC1 promoter act | FLuc counter | Rab9 prom act | SMN2 splice up
CSc1ccccc1OCc1cc(C(=O)N(C)Cc2ccc(C)o2)no1 | ? | / | ? | 17µM* | 4µM* | /
Cc1ccc(C)c(S(=O)(=O)c2cn(C)c3cc(N4CCCCC4C)c(F)cc3c2=O)c1 (stereo not drawn) | / | / | / | 1% | / | /
CCOC(=O)c1c(Oc2ccc(OC)cc2)nnc(-c2ccccc2)c1-c1ccccc1 | / | / | / | 2% | / | -43%
COC(=O)c1ccc(CNC(=O)CSC2=NCCS2)cc1 | -3% | 1% | -1% | -6% | 0% | 9%
CCOC(=O)c1[nH]c(C)c(CCC(=O)N2CCN(c3cc(C)ccc3C)CC2)c1C | / | / | / | -9% | / | /
Cc1cc(C)c(S(=O)(=O)/N=C2/C=C(SCC(=O)O)C(=O)c3ccccc32)cc1C | -7% | -6% | 4% | 21µM* | -1% | -79%
Cc1cc(C(=O)COC(=O)c2ccc3c(c2)OCO3)c(C)n1CC1CCCO1 (stereo not drawn) | ? | -9% | 1.6µM* | 2.1µM* | 1.3µM* | 18%
COc1ccc(C(=O)Nc2cc(C)on2)cc1 | ? | -10% | 2µM* | 6.7µM* | 1.8µM* | 13µM*
CC(=O)c1cccc(NC(=S)NC(=O)c2ccccc2C)c1 | 0% | 2% | -6% | ? | -5% | /
COc1cc(C(=O)Nc2cc(-c3nc4cc(C)ccc4o3)ccc2C)cc(OC)c1OC | ? | -8% | ? | 0.27µM* | ? | ?
COc1ccccc1Cn1ccn(CC(=O)Nc2c(C)cc(C)cc2C)c(=O)c1=O | / | / | / | 0% | / | /
Cc1nn2cc(-c3cccc(Cl)c3)cnc2c1Br | ? | -10% | -10% | ? | 2% | ?
CCOC(=O)c1nc2ccccc2s1 | ? | -8% | 9% | 13µM* | 15% | -17%
Cc1ccccc1SCC(=O)NNC(=O)c1ccccc1O | ? | / | 4% | 24µM* | 20% | /
O=C(NC1CC(=O)c2sccc21)c1ccc(Cl)cc1Cl (stereo not drawn) | ? | 1% | ? | 17µM* | 2.8µM* | 5µM*
CSc1ccc(/C=C/C(=O)c2ccc(O)cc2)cc1 | ? | -18% | 24% | 3µM* | ? | -3%
CCN(CC)S(=O)(=O)c1ccc2c(c1)nc(CN(C)C(=O)Nc1ccc(F)cc1)n2C | / | / | / | -7% | / | /
CCCCc1c(O)nc2sc3cc(OC)ccc3n2c1=O | ? | -4% | 17% | 11µM* | 22% | 29%
CCCCN(CC)C(=O)Nc1ccc2c(c1)N(C)C(=O)c1ccccc1S2 | / | / | / | -1% | / | /
C=CCOc1ccc(/C=C2\C(=N)N3N=C(S(=O)(=O)CC)SC3=NC2=O)cc1OC | 11% | -4% | -1% | 9.5µM* | 0% | -2%
CC(=O)c1ccc(NC(=O)c2cccc(N3C(=O)c4ccccc4C3=O)c2)cc1 | 7% | / | 4% | 3% | 11% | /
COc1ccccc1C(=O)COC(=O)COc1cccc2c1OC(C)(C)C2 | 9.2µM* | / | 2µM* | 4.8µM* | 2.5µM* | /
CCc1c(C)sc(NC(=O)c2ccoc2C)c1C(N)=O | 8% | / | 20% | 11µM* | 20% | /
O=S(=O)(c1ccccc1)N1CCC2(CC1)CN(c1ccccn1)C2 | / | -4% | / | / | / | -44%
Nc1ccc(/C=C/C(=O)c2cccs2)cc1 | ? | -6% | 4µM* | 1.3µM* | 3.5µM* | /
SMILES | ELG1 genotoxic | KinaseGlo FLuc | NPC1 promoter act | FLuc counter | Rab9 prom act | SMN2 splice up
CS(=O)(=O)Oc1ccc2c(c1)O/C(=C\C=C\c1ccccc1)C2=O | 1% | / | 7% | 7.6µM* | -1% | /
O=C(O)c1c[nH]c2cc(OCc3ccccc3)ccc2c1=O | / | -8%[7.66 µM] | / | / | / | ?
CCCCOC(=O)n1c(=S)oc2cc(Cl)ccc21 | 1% | 1% | 0% | 17µM* | -6% | -11%
COc1ccc(C(=O)Nc2cccc(/C(C)=N/NC(=O)c3ccc([N+](=O)[O-])cc3)c2)cc1OC | 12% | 1% | 7% | 5.4µM* | 2% | -5%
Cc1ccc(-n2ncc3ccccc3c2=O)cc1Cl | ? | -3% | 2.5µM* | 5.4µM* | 2.8µM* | 14µM*
O=C1N=c2ccccc2=C1c1sc(Nc2cccc(O)c2)nc1O | 16% | / | 15% | 19µM* | 5% | /
CN1Cc2sc(NC(=S)NC(=O)c3ccccc3)c(C#N)c2CC1(C)C | ? | / | 8% | 13µM* | 9% | /
Cc1c(C(=O)O)cccc1-c1ccc(/C=C2\SC(=O)NC2=O)o1 | -4% | / | 15% | 5.4µM* | 19% | /
COc1ccc2c(CNCCc3ccc(SC)cc3)c(C(=O)O)n(Cc3ccc(F)cc3)c2c1 | / | / | / | -1% | / | /
N/C(=N\OC(=O)Cc1ccc(Cl)cc1)c1ccccn1 | 16µM* | 0% | 29% | 9.5µM* | 28% | 12%
CSc1nc2ccc(Br)cc2[nH]1 | -5% | -7% | -3% | -6% | 0% | -28%
COc1ccc(CCNC(=O)Cc2c(C)c3cc4c(C(C)(C)C)coc4c(C)c3oc2=O)cc1 | / | / | / | 4% | / | 3%
O=C(O)CCN1C(=O)/C(=C\c2cccc(Oc3ccccc3)c2)SC1=S | 1% | / | -6% | 24µM* | -7% | /
CCOC(=O)c1c(C)[nH]c(N=Nc2ccc(C)cc2)c1C | 3.2µM* | -6% | 1µM* | 3.8µM* | 1.4µM* | 13µM*
Cc1c(NC(=O)c2ccc(-c3ccc(F)cc3)o2)cccc1-c1nc2ncccc2o1 | / | / | / | ? | / | -2%
Cc1ccc(/C=N/NC(=O)c2ccc3c(c2)OCCO3)s1 | ? | / | ? | 3.4µM* | ? | /
COc1ccccc1Nc1nnc(SCC(=O)NC2CCCC2)s1 | -3% | / | -1% | -17% | -5% | /
COc1ccc(CCn2c(=O)c3cccnc3n(CC(=O)Nc3cccc(C)c3)c2=O)cc1OC | / | / | / | -2% | / | -7%
CCc1c(C)nc(Nc2nc(C)c3ccc(OC)cc3n2)[nH]c1=O | ? | -3% | 16% | ? | ? | -23%
COc1cc(/C=N/NC(=O)c2cc(-c3ccco3)nc3ccccc23)cc(OC)c1O | -5% | / | -6% | 12µM* | -2% | /
COc1ccc(-c2noc(-c3ccccc3-c3ccccc3)n2)cc1 | 1% | 0% | 0% | ? | -7% | -9%
CC(C)(C)CC(=O)O/N=C(\N)c1ccccn1 | 2.6µM* | -16% | 0.56µM* | 4.8µM* | 0.63µM* | 7.1µM*
CC(NC(=O)C1=Cc2ccccc2OC1)c1ccccc1 (stereo not drawn) | / | / | / | -3% | / | /
Cc1ccc(OC(=O)c2cc(-c3ccc4c(c3)OCCO4)on2)c(C)c1 | / | / | / | 1.5µM* | / | /
O=C(Nc1nc2ccccc2[nH]1)c1ccccc1[N+](=O)[O-] | 15% | 1% | ? | ? | 20% | 13µM*
O=C(Nc1cc(-c2nc3ccccc3s2)ccc1Cl)c1cc2ccccc2o1 | / | / | / | ? | / | 4%
Cc1c(CC(=O)O)c(=O)oc2cc3oc4c(c3cc12)CCCC4 | 4% | / | 0% | 27µM* | -2% | /
